Reference: the supplement of paper PMC9950053
Structures can show the parent of a compound that is named as a salt.

Test system: Danio rerio larvae (5 dpf)
Assay: excitability (activity period 17 minus period 16, 1-s interval sound) minus DMSO control (percentage points); higher = more acoustic excitability than DMSO larvae
Conditions: 10 µM; exposure time: 3 h pre-incubation + 3 h imaging
Method: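 Wild-type 5 dpf zebrafish larvae (n=48 per drug, 96-well plates, 28.5 °C) were exposed to Tocris FDA-approved library compounds at 10 µM (0.1% DMSO) for 3 h before and 3 h during imaging. Images were taken every 6 s during visual (moving coloured lines) and acoustic stimuli, and larvae were tracked with the DeepLabCut-based Z-LaP Tracker. Each behavioural measure is the treated-group mean minus the DMSO vehicle control mean (n=844), in percentage points. This mapping covers compounds with 4-character plate codes.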

Row | SMILES | excitability
1 | CC(C)CN(C[C@@H](O)[C@H](Cc1ccccc1)NC(=O)O[C@H]1CO[C@H]2OCC[C@H]21)S(=O)(=O)c1ccc(N)cc1 [Darunavir] | -0.913
2 | CN1CC(=O)N2[C@H](c3ccc4c(c3)OCO4)c3[nH]c4ccccc4c3C[C@@H]2C1=O [Tadalafil] | 5.81
3 | CCc1ccc(CCOc2ccc(CC3SC(=O)NC3=O)cc2)nc1 (stereo not given) [Pioglitazone hydrochloride] | 9.48
4 | CC(=O)Oc1ccccc1C(=O)O [Aspirin] | 10.3
5 | CCN(CC)CCNC(=O)c1c(C)[nH]c(/C=C2\C(=O)Nc3ccc(F)cc32)c1C [Sunitinib malate] | 15.8
6 | COc1cc2ncnc(Nc3ccc(F)c(Cl)c3)c2cc1OCCCN1CCOCC1 [Iressa] | 19.5
7 | Cc1cccc(C)c1OCC(C)N (stereo not given) [Mexiletine hydrochloride] | 3.31
8 | CC/C(=C(\c1ccccc1)c1ccc(OCCN(C)C)cc1)c1ccccc1 [Tamoxifen citrate] | 4.81
9 | Cn1nnc2c(C(N)=O)ncn2c1=O [Temozolomide] | 0.618
10 | Cc1ccc(N(CC2=NCCN2)c2cccc(O)c2)cc1 [Phentolamine Mesylate] | 15.6
11 | Nc1ncn([C@@H]2O[C@H](CO)[C@@H](O)[C@H]2O)c(=O)n1 [5-Azacytidine] | -2.47
12 | CCCCNc1cc(C(=O)O)cc(S(N)(=O)=O)c1Oc1ccccc1 [Bumetanide] | 7.06
13 | Cc1ccc(NC(=O)c2ccc(CN3CCN(C)CC3)cc2)cc1Nc1nccc(-c2cccnc2)n1 [Imatinib mesylate] | 13.3
14 | CN(CCOc1ccc(NS(C)(=O)=O)cc1)CCc1ccc(NS(C)(=O)=O)cc1 [Dofetilide] | 6.73
15 | Nc1ccn([C@@H]2O[C@H](CO)[C@@H](O)C2(F)F)c(=O)n1 [Gemcitabine hydrochloride] | 1.87
16 | Cn1cnc([N+](=O)[O-])c1Sc1ncnc2[nH]cnc12 [Azathioprine] | 0.781
17 | Nc1nc(NC2CC2)c2ncn([C@H]3C=C[C@@H](CO)C3)c2n1 [Abacavir hemisulfate] | 0.611
18 | CC(C)c1nc(N(C)S(C)(=O)=O)nc(-c2ccc(F)cc2)c1/C=C/[C@@H](O)C[C@@H](O)CC(=O)O [Rosuvastatin calcium] | -2.24
19 | CCOc1cc(CC(=O)N[C@@H](CC(C)C)c2ccccc2N2CCCCC2)ccc1C(=O)O [Repaglinide] | 9.5
20 | CN1CCN2c3ncccc3Cc3ccccc3C2C1 (stereo not given) [Mirtazapine] | 4.38

Row | SMILES | excitability
21 | O=C(O[C@@H]1C[C@@H]2C[C@H]3C[C@H](C1)N2CC3=O)c1c[nH]c2ccccc12 [Dolasetron mesylate] | 10.3
22 | OCCN(CCO)c1nc(N2CCCCC2)c2nc(N(CCO)CCO)nc(N3CCCCC3)c2n1 [Dipyridamole] | -2.85
23 | COc1ccc([C@@H]2Sc3ccccc3N(CCN(C)C)C(=O)[C@@H]2OC(C)=O)cc1 [Diltiazem hydrochloride] | 1.06
24 | CC(=O)O[C@H]1C(=O)[C@@]2(C)[C@H]([C@H](OC(=O)c3ccccc3)[C@]3(O)C[C@H](OC(=O)[C@H](O)[C@@H](NC(=O)c4ccccc4)c4ccccc4)C(C)=C1C3(C)C)[C@]1(OC(C)=O)CO[C@@H]1C[C@@H]2O [Taxol] | 2.27
25 | CC(=O)NC[C@H]1CN(c2ccc(N3CCOCC3)c(F)c2)C(=O)O1 [Linezolid] | 6.87
26 | CN1CCN(CCCN2c3ccccc3Sc3ccc(Cl)cc32)CC1 [Prochlorperazine dimaleate] | 27.2
27 | O=C(Nc1c(Cl)cncc1Cl)c1ccc(OC(F)F)c(OCC2CC2)c1 [Roflumilast] | 13.4
28 | CC(C)C(=O)Nc1ccc([N+](=O)[O-])c(C(F)(F)F)c1 [Flutamide] | -5.48
29 | CC(C)Nc1cccnc1N1CCN(C(=O)c2cc3cc(NS(C)(=O)=O)ccc3[nH]2)CC1 [Delavirdine mesylate] | 2.93
30 | CN1CC[C@@H](NC(=O)Nc2ccc(C#N)cc2)C[C@@H]1c1nc2ccccc2[nH]1 | 6.95
31 | Clc1ccc(COC(Cn2ccnc2)c2ccc(Cl)cc2Cl)c(Cl)c1 (stereo not given) [Miconazole nitrate] | -1.24
32 | CC(C)c1ccc2oc3nc(N)c(C(=O)O)cc3c(=O)c2c1 [Amlexanox] | 5.26
33 | CN(CCOc1ccc(CC2SC(=O)NC2=O)cc1)c1ccccn1 (stereo not given) [Rosiglitazone] | 17.9
34 | CCc1c2c(nc3ccc(OC(=O)N4CCC(N5CCCCC5)CC4)cc13)-c1cc3c(c(=O)n1C2)COC(=O)[C@]3(O)CC | 8.99
35 | O=C(NCC1CCCCN1)c1cc(OCC(F)(F)F)ccc1OCC(F)(F)F (stereo not given) [Flecainide acetate] | 6.31
36 | CN(C)CCC[C@@]1(c2ccc(F)cc2)OCc2cc(C#N)ccc21 [Escitalopram oxalate] | 14.5
37 | COC(c1ccccc1)(c1ccccc1)[C@H](Oc1nc(C)cc(C)n1)C(=O)O [Ambrisentan] | -1.02
38 | COc1c(C)c2c(c(O)c1C/C=C(\C)CCC(=O)OCCN1CCOCC1)C(=O)OC2 [Mycophenolate mofetil] | 4.14
39 | C[C@]12CCC(=O)C=C1CC[C@@H]1[C@@H]2[C@@H](O)C[C@@]2(C)[C@H]1CC[C@]2(O)C(=O)CO [Hydrocortisone] | 3.96
40 | Cc1cn([C@H]2C=C[C@@H](CO)O2)c(=O)[nH]c1=O [Stavudine] | 1.32
